Laboratory results taken from PubChem BioAssay (NCATS).
Inconclusive results are not listed. Active and inactive are the calls of the source. Calls follow the shape of the dose curve; as a rule, active = well fitted inhibition curve with a large enough effect; inconclusive = small, poorly fitted or top-dose-only effect; inactive = flat fitted curve, though single readings scatter. Where a SMILES comes first, the peptide text is derived from it. [ ]: non-standard residue; d: D form. ξ: configuration not given here. ξPhe(βξ-Me) = CC(c1ccccc1)C(N)C(=O)O; GABA = NCCCC(=O)O

The compounds below were run on NIH3T3 (assay: Cytotoxic Profiling of Annotated Libraries Using Quantitative High-Throughput Screening (AID 1296008; also: nearly all actives have a fitted effect of over 60% in size)). Conditions: Five cell lines viability, CellTiter-Glo ATP luminescence, 48-72 h; max response: active compounds read low.
Outline: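 Cytotoxicity was measured as CellTiter-Glo ATP luminescence, read after 10 min at room temperature. Compound treatment of the cells lasted 48 or 72 hr at 37 degrees Celsius in a qHTS format.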
% is scaled to controls: 0 for no effect and ±100 for the full control effect; potency is read from the fitted curve at half-maximal effect.

| SMILES | max response | Potency |
| --- | --- | --- |
| C[C@@H]1C[C@@H]([C@@H](O)C(C)(C)O)O[C@H]2C[C@@]3(C)C(=C12)C[C@H](O)[C@H]1[C@@]2(C)CCC(=O)C(C)(C)C2CC[C@@]13C (some centres undefined) | -0.489% (inactive) |  |
| CS(=O)(=O)N(CC(=O)NCC1CC1)c1cc(C(F)(F)F)ccc1Cl | -6.39% (inactive) |  |
| COC(=O)C1=COC(OC2OC(CO)C(O)C(O)C2O)C2C1C=CC2(O)CO (centres undefined) | 3.54% (inactive) |  |
| COC(=O)C1=CO[C@@H](O[C@@H]2O[C@H](CO[C@@H]3O[C@H](COC(=O)/C=C/c4cc(OC)c(O)c(OC)c4)[C@@H](O)[C@H](O)[C@H]3O)[C@@H](O)[C@H](O)[C@H]2O)[C@@H]2C(CO)=CC[C@H]12 | -2.41% (inactive) |  |
| CC(O)/C=C/C1C(C)C(O[C@@H]2O[C@H](CO)[C@@H](O)[C@H](O)[C@H]2O)C(O)CC1(C)C (some centres undefined) | 0.539% (inactive) |  |
| CC(C)=CCCC1(C)C=Cc2c(c(C)cc3c2[nH]c2ccccc23)O1 (centres undefined) | -4.99% (inactive) |  |
| Cc1cc(Nc2cc(N3CCN(C)CC3)nc(/C=C/c3ccccc3)n2)n[nH]1 |  | 2.31 µM (active) |
| Cc1ccc(NC(=O)C(=O)NC2CC(C)(C)NC(C)(C)C2)cc1 | -7% (inactive) |  |
| C[C@H](C/C=C/C(C)(C)O)[C@H]1CC[C@@]2(C)[C@@H]3[C@@H](O[C@@H]4O[C@H](CO)[C@@H](O)[C@H](O)[C@H]4O)C=C4C(CC[C@H](O)C4(C)C)[C@]3(C=O)CC[C@]12C (some centres undefined) | 3.81% (inactive) |  |
| C[C@@H]1O[C@@H](O[C@H]2[C@H](O)[C@@H](O)[C@H](OC3CCC4(C)C5CCC(C)(C(CO)OC6OC(CO)C(O)C(O)C6O)CC5=CCC4C3(C)C)O[C@@H]2CO)[C@H](O)[C@H](O)[C@H]1O (some centres undefined) | 3.8% (inactive) |  |
| CN[C@H](CC(C)C)C(=O)N[C@H]1C(=O)N[C@@H](CC(N)=O)C(=O)N[C@H]2C(=O)N[C@H]3C(=O)N[C@H](C(=O)N[C@H](C(=O)O)c4cc(O)cc(O)c4-c4cc3ccc4O)[C@H](O[C@H]3C[C@](C)(N)[C@@H](O)[C@H](C)O3)c3ccc(c(Cl)c3)Oc3cc2cc(c3O[C@@H]2O[C@H](CO)[C@@H](O)[C@H](O)[C@H]2O[C@H]2C[C@](C)(NCc3ccc(-c4ccc(Cl)cc4)cc3)[C@@H](O)[C@H](C)O2)Oc2ccc(cc2Cl)[C@H]1O | 1.69% (inactive) |  |
| Cc1[nH]c2ccccc2c1CCNC(=O)c1ccccc1F | 2.05% (inactive) |  |
| Cc1cc(C(=O)N2CCCCc3ccccc32)ccc1CNC(=O)N1CCC[C@H]1C(=O)N(C)C | 3.28% (inactive) |  |
| O=C(O)c1cccc(S(=O)(=O)N2CCc3ccccc3C2)c1 | -16.4% (inactive) |  |
| CC1=CC(=O)C2C(C)(C)CCC[C@]2(C)[C@H]1CO (some centres undefined) | 2% (inactive) |  |
| CC(C)c1nc(-c2ccc(NC(=O)Nc3cccc(C(F)(F)F)c3)c3ccccc23)c2c(N)nccn12 |  | 8.2 µM (active) |
| CC(C)c1c2cc(-c3ccnc(NC4CCC(NC5CCOCC5)CC4)n3)ccc2nn1C (centres undefined) |  | 1.03 µM (active) |
| COc1ccc([C@@H]2OC[C@H]3[C@@H]2CO[C@@H]3c2ccc(OC3OC(CO)C(O)C(O)C3O)c(OC)c2)cc1OC (some centres undefined) | -7.42% (inactive) |  |
| Cn1cc(S(=O)(=O)c2ccc(Cl)cc2)c2cccc(N3CCNCC3)c21 |  | 18.4 µM (active) |
| C/C=C/C(O)C1OC(=O)CC1Nc1ccc(C(=O)O)cc1 (centres undefined) | 1.46% (inactive) |  |

| SMILES | max response | Potency |
| --- | --- | --- |
| O=C(c1cc2c(cc1F)OC(c1ccc(F)cc1)(c1ccc(Cl)cc1Cl)O2)N1CCOCC1 (centres undefined) | -3.07% (inactive) |  |
| CC1NC(=O)CCCNC(=O)C(Cc2c[nH]c3ccccc23)NC(=O)C(C)NC(=O)C(C(C)C)NC(=O)C(C(C)c2ccccc2)NC(=O)C(C(C)C)NC1=O (stereo not drawn) (cyclo([GABA]AV[ξPhe(βξ-Me)]VAW); configuration not given here) | -4.21% (inactive) |  |
| CC(C)CC1NC(=O)C(C)NC(=O)C(CC(C)C)OC(=O)CCCNC1=O (centres undefined) | -22.2% (inactive) |  |
| C=CC/C=C\C/C=C\CCCCCCCc1cccc(O)c1C(=O)O | -1.27% (inactive) |  |
| COc1cc2c(cc1OC)[C@@H]1[C@H](O)[C@@H](OC)C=C3CCN(C2)[C@H]31 |  | 3.6 µM (active) |
| C[C@H](O)[C@H](O)/C=C/c1cccc(O)c1CO | -3.03% (inactive) |  |
| Cn1c(=O)cc(N2CCCC(N)C2)n(Cc2cc(F)ccc2C#N)c1=O (centres undefined) | -2.76% (inactive) |  |
| CC(C)(C)NCCCNC(=O)c1cccc(Br)c1 | 3.37% (inactive) |  |
| C=C1C[C@]23C[C@H]1CC[C@H]2[C@@]12CC[C@H](O)[C@@](C)(C(=O)O1)[C@H]2[C@@H]3C(=O)O | 3.45% (inactive) |  |
| COc1ccc2c(OC)c3ccoc3nc2c1OC | -9.34% (inactive) |  |
| CC(=O)N1CCc2ccc(O)c(OC3OC(COC4OCC(O)(CO)C4O)C(O)C(O)C3O)c2C1Cc1ccc(O)cc1 (centres undefined) | -4.18% (inactive) |  |
| CC(C)=CCC[C@](C)(O[C@@H]1O[C@H](CO)[C@@H](O)[C@H](O)[C@H]1O)[C@H]1CC[C@]2(C)[C@@H]1[C@H](O)CC1[C@@]3(C)CC[C@H](O)C(C)(C)C3[C@@H](O[C@@H]3O[C@H](CO)[C@@H](O)[C@H](O)[C@H]3O[C@@H]3OC[C@@H](O)[C@H](O)[C@H]3O)C[C@]12C (some centres undefined) | -2.19% (inactive) |  |
| O=C(NCc1cccc(O)c1)c1cc2cc(F)ccc2[nH]1 | -0.959% (inactive) |  |
| C/C1=C\CC[C@]2(C)O[C@@H]2[C@H](O)[C@H](C(C)C)[C@H](OC(=O)/C=C/c2ccccc2)C1 | 2.07% (inactive) |  |
| CCn1cc(NC(=S)Nc2cc(Cl)ccc2OC)c(C(N)=O)n1 | -1.95% (inactive) |  |
| CC1CC(C(O)C(C)(C)O)OC2CC3(C)C4(C)CCC5C(C)(C)C(=O)CCC5(C)C4CCC3(O)C12O (centres undefined) | 2.04% (inactive) |  |
| Cc1ccc(S(=O)(=O)Nc2ccccc2N2CCCCC2)s1 | 2.48% (inactive) |  |
| CC12CCC(=O)C=C1C(O)CC1C2C(O)CC2(C)C1CC[C@]2(O)C(=O)CO (some centres undefined) | 0.282% (inactive) |  |
| CC12CCC3c4ccc(OC5OC(C(=O)O)C(O)C(O)C5O)cc4CCC3C1CCC2O (centres undefined) | 3.14% (inactive) |  |
